# Reference: PubChem BioAssay (Tox21)
# Results filed as inconclusive are left out. Calls of active or inactive are those of the source. Calls follow the shape of the dose curve; as a rule, active = well fitted cell-killing curve with a large enough effect in the repeat runs; inconclusive = weak or mixed curves, or effect the other way; inactive = no such curve, though single readings can be large or run the other way.
# Experiment: qHTS assay to identify small molecule antagonists of the progesterone receptor (PR) signaling pathway - cell viability counter screen (AID 1346798); also: nearly all actives have a fitted effect of over 50% in size
# Settings: PR-UAS-bla HEK293T viability, CellTiter-Glo luminescence, 16 h; series mostly up to 92.4 µM; activity change, negative = cytotoxicity: at the top concentration
# Text: National Center for Advancing Translational Sciences [NCATS]
# NIH Chemical Genomics Center [NCGC]
# U.S. Environmental Protection Agency [EPA]
# National Institutes of Environmental Health Sciences [NIEHS]
# National Toxicology Program [NTP]
# U.S. Food and Drug Administration [FDA]
# Progesterone receptor (PR), a nuclear hormone receptor, plays an important role in development, metabolic homeostasis and reproduction. It is activated by the steroid hormone progesterone. Endocrine disrupting chemicals (EDCs) and their interactions with steroid hormone receptors like PR causes disruption of normal endocrine function. To identify the compounds that inhibit PR signaling, a PR-UAS-bla GripTite cell line i.e. PR-UAS-bla HEK293T (Invitrogen, Carlsbad, CA, USA) containing a beta-lactamase reporter gene under the control of an UAS response element was used to screen Tox21 10K compound library. The cytotoxicity of the Tox21 compound library against the PR-bla cell line was tested in parallel by measuring the cell viability using CellTiter-Glo assay in the same wells.
# Tox21 Assay Protocol Summary:
# PR-UAS-bla HEK293T cells were dispensed at 3,000 cells/4 uL of assay medium containing 2% charcoal stripped FBS per well into black wall/clear-bottom 1536-well plates using a Multidrop Combi (ThermoFisher Scientific, Waltham, MA) dispenser. After the assay plates were incubated at a 37C and 5% CO2 for 4 hr, 23 nL of compounds dissolved in DMSO, positive controls or DMSO only was transferred to the assay plate by a Pintool station (Kalypsys, San Diego, CA), followed by addition of 1 uL of R5020 in assay medium using a Flying Reagent Dispenser (FRD, Aurora Discovery, San Diego, CA). The plates were incubated at 37C and 5% CO2 for 16 hr. Then 1 uL of LiveBLAzer B/G FRET substrate was added using a Flying Reagent Dispenser, the plates were incubated at room temperature for 2 hours, and fluorescence intensity was measured by an Envision plate reader (PerkinElmer, Shelton, CT). For cell viability readout that measures cytotoxicity, 4 uL/well of CellTiter-Glo reagent was added into the assay plates using a FRD. After 30 min incubation at room temperature, the luminescence intensity in the plates was measured using a ViewLux (PerkinElmer) plate reader.
# % is scaled to controls: 0 for no effect and ±100 for the full control effect.
Compound,outcome,"activity change, negative = cytotoxicity"
COc1ccccc1OCC(O)CO (stereo not given),inactive,
O=C(O)c1cc2ccccc2cc1O,inactive,
C=Cc1ccc(C)cc1,inactive,
O=C(O)c1ccc(C(=O)O)c(C(=O)O)c1,inactive,
NCCCCCCN,inactive,
CC(=O)OCCOC(C)=O,,-3.99% (inactive)
CCCCCCO,inactive,
CN(C)CCOC(=O)COc1ccc(Cl)cc1,inactive,
c1ccc2c(c1)Cc1ccccc1-2,inactive,
CC(=O)Oc1ccc(C)cc1,inactive,
CC(C)=CCl,inactive,
O=S(=O)(O)c1ccccc1,inactive,
CC(CCO)CC(C)(C)C (stereo not given),inactive,
CCCOC(=O)c1ccccc1,inactive,
COc1ccc([N+](=O)[O-])cc1N,inactive,
CC1(C)NC(=O)NC1=O,inactive,
COc1ccc(N)c(C)c1,inactive,
CCCCCCCCCCO,inactive,
CC(=O)CCC=C(C)C,inactive,
Cc1ccc2ncccc2c1,inactive,

Compound,outcome,"activity change, negative = cytotoxicity"
COC(=O)CCCC(=O)OC,,-7.3% (inactive)
N[C@H](Cc1c[nH]c2ccccc12)C(=O)O,inactive,
CCc1ccccc1CC,inactive,
Brc1ccc(Br)c(Br)c1,inactive,
CCCCOC(=O)c1ccc(N)cc1,inactive,
O=C(O)/C=C/C(=O)O,inactive,
O=c1[nH]cnc2[nH]ncc12,inactive,
CC(CCl)OP(=O)(OC(C)CCl)OC(C)CCl (stereo not given),inactive,
C[Si]1(C)O[Si](C)(C)O[Si](C)(C)O[Si](C)(C)O1,inactive,
C=CC(C)CCCC(C)(C)O (stereo not given),inactive,
COc1ccc(C)cc1N,inactive,
CC(O)CC(C)(C)O (stereo not given),inactive,
COc1ccc(CCC(C)=O)cc1,inactive,
O=C1C(c2[nH]c3ccccc3c2O)=Nc2ccccc21,inactive,
CCNc1ccccc1,inactive,
CCCCCCCCCCCCCCCCO,inactive,
NCCNCCN,inactive,
CCCCCCCO,inactive,
Clc1ccccn1,inactive,
CC1(C)OC[C@@H]2O[C@@]3(C(=O)O)OC(C)(C)O[C@H]3[C@@H]2O1,inactive,
